Measured values from PubChem BioAssay (NCATS).
A number with no mark means an inactive call. Results filed as inconclusive are left out. The source made the active and inactive calls. Unless noted, the call rests on the fitted dose curve; in most records, active means well fitted curve in either direction with a large enough effect (not every such curve was filed as active); inconclusive means small, poorly fitted or top-dose-only effect, or another doubt; inactive means flat fitted curve, though single readings scatter.

Columns and labels:
[1] = AP1 Signaling Pathway (AID 357); conditions: ME-180 AP-1-bla reporter, EGF-induced, beta-lactamase ratio, 5 h; at 17.2 µM (top of the series) unless noted;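 further: ME-180 reporter cells stimulated with EGF at its EC50 level; on the % scale 0 is the no-effect control and ±100 the full control effect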
Method in brief: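 Modulation of EGF-driven AP-1 transcription was assessed with a beta-lactamase reporter in ME-180 cells. Compound and EC50 EGF were co-incubated 5 hours at 37 °C before 2.5-hour CCF4 loading at room temperature and dual-emission reading.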

[2] = NFAT Signaling Pathway (AID 444); conditions: Jurkat NFAT-bla M1, carbachol, beta-lactamase ratio, 5 h; at 17.2 µM (top of the series) unless noted;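 further: carbachol stimulus at about its EC50 of 1 µM final; on the % scale 0 is the no-effect control and ±100 the full control effect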
Method in brief: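 Jurkat cells carrying an NFAT-driven β-lactamase reporter and co-transfected muscarinic M1 receptor were treated with compound plus carbachol (1 uM final, an EC50 level) for 5 h at 37 °C. CCF4 loading followed for 1 h at RT; 460/530 nm ratio gave %activity.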

[3] = Stat Signaling Pathway (AID 446); conditions: ME-180 (cervical carcinoma) SIE beta-lactamase reporter, IL-6 stimulated, 5 h; at 17.2 µM (top of the series) unless noted;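 further: ME-180 cervical cancer cells given 40 pM IL-6 alongside compound; SIE-controlled beta-lactamase reporter measured as 460/530 nm FRET emission ratio; on the % scale 0 is the no-effect control and ±100 the full control effect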
Method in brief: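 Emission at 460 and 530 nm (excitation 405 nm) reports SIE-controlled beta-lactamase in ME-180 cells. Cells received compound with 40 pM IL-6 for 5 hrs at 37 C; data scaled between 300 pM IL-6 and 125 nM JAK-inhibitor controls.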

[4] = target: Glucocorticoid receptor (Homo sapiens) (UniProt P04150); assay: GR-GFP Redistribution (AID 450;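 active means compounds whose dose series gives a full or clear partial fitted curve of increased nuclear translocation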; further: potency means the concentration at half of the fitted maximal effect)
Glucocorticoid receptor (Homo sapiens), sequence (P04150 whole entry, looked up): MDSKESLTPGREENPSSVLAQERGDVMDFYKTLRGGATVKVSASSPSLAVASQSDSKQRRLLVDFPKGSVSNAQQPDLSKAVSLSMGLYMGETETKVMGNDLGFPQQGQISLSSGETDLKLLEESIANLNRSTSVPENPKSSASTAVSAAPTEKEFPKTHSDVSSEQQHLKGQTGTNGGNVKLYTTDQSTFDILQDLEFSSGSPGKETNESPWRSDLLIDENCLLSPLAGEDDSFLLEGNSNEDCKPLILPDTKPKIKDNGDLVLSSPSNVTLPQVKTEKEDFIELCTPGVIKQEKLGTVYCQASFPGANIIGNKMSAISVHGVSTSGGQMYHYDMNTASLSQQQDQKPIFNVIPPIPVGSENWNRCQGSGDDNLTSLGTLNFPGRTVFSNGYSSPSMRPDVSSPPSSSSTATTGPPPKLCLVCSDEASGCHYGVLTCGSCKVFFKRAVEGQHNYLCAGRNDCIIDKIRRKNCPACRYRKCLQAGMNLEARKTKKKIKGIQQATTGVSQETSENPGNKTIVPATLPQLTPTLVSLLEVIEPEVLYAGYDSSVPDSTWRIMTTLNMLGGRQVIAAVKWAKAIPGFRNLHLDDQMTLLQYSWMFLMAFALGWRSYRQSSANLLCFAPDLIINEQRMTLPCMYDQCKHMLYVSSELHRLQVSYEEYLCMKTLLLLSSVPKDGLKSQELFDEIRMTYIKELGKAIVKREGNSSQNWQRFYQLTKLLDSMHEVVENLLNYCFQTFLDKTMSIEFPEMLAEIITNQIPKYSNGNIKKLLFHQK

Row | SMILES | activity change, negative = inhibition [1] [%] | activity change, negative = inhibition [2] [%] | activity, negative = inhibition [3] [%] | Potency [4]
1 | CCCCCOc1ccccc1C(=O)NCCCC(=O)O | 2.16 | -1.98 | 1.72 | > 20.6 µM
2 | CCOc1ccc2nc(SCC(=O)Nc3ncccn3)[nH]c2c1 | -9.31 | 0.119 | -2.35 | > 20.6 µM
3 | O=C(O)c1cnn2c(C(F)(F)F)cc(-c3ccco3)nc12 | 11 | 1.41 | 16.2 | > 20.6 µM
4 | Cc1nc(SC2C=CS(=O)(=O)C2)n[nH]1 (stereo not given) | 5.25 | 11.6 | 2.19 | > 20.6 µM
5 | CCN(CC)CCN1C(=O)C(=O)/C(=C(/O)c2ccc(OC)cc2)C1c1ccco1 (stereo not given) | -1.18 | -15.2 | 3.92 | > 20.6 µM
6 | CC1(C)SC2[C@H](NC(=O)C(NC(=O)N3CCNC3=O)c3ccccc3)C(=O)N2C1C(=O)O (stereo not given in full) | -0.219 | 7.62 | 1.47 | > 20.6 µM
7 | O/N=C1\CCc2cc(Cl)ccc21 | -7.29 | -1.82 | 6.47 | > 20.6 µM
8 | CC(=O)C1=C(NC(=O)c2ccccc2F)C[C@@H]2[C@H]1C2(C)C | -3.24 | -24.2 | 18.8 | > 20.6 µM
9 | COc1cccc(C2C(C(=O)c3sc(C)nc3C)=C(O)C(=O)N2CCN2CCOCC2)c1OC (stereo not given) | 3.76 | 12.8 | 7.97 | > 20.6 µM
10 | CC1(C2(O)CC(c3ccccc3)ON2)CCCCC1 (stereo not given) | 11.4 | -10.5 | -1.99 | > 20.6 µM
11 | c1ccc2c(c1)[nH]c1c(N3CCN(C4CCCCC4)CC3)ncnc12 | 2.02 | -22.7 | 0.857 | > 20.6 µM
12 | CC1(C)NC(=O)N(CC(O)COc2cc3ccccc3cc2C(=O)N2CCCCC2)C1=O (stereo not given) | -6.63 | 8.86 | -3.07 | > 20.6 µM
13 | Cc1cc2c(c(=O)n1CC1CCCO1)C(c1ccc3c(c1)OCO3)C(C#N)=C(N)O2 (stereo not given) | -18.5 | -16.1 | -17.8 | > 20.6 µM
14 | CCn1c(SCC(=O)O)nc2sc3c(c2c1=O)CCC3 | 5.13 | -8.87 | -5.86 | > 20.6 µM
15 | CC1(C)Cc2c(C#N)c(N3CCN(C(=O)c4ccccc4)CC3)nc(-c3ccco3)c2CS1 | -7.63 | -24.6 | 9.81 | > 20.6 µM
16 | Cc1cc(=O)oc2c(CN3CCN(C)CC3)c(O)c(Cl)cc12 | 16.9 | 25 | 9.62 | > 20.6 µM
17 | CC(=O)OCC(=O)[C@@]1(O)CC[C@H]2[C@@H]3CCC4=CC(=O)C=C[C@]4(C)[C@@]3(Cl)[C@@H](Cl)C[C@@]21C | 11.8 | -9 | -0.258 | 0.0078 µM (active)
18 | C=CCN=C(C)C1=C(O)CCC1=O | 23.8 | -7.26 | 20.3 | > 20.6 µM
19 | CCCCCC1CC(CC#CCN2CCOCC2)C(=O)O1 (stereo not given) | 9.22 | -1.87 | -2.28 | > 20.6 µM
20 | CC(Sc1ccc2ccccc2n1)C(=O)O (stereo not given) | 14.7 | 9.86 | 5.88 | > 20.6 µM
21 | O=C(O)c1cc2n(n1)C(C(F)(F)F)CC(c1ccccc1)N2 (stereo not given) | 3.84 | -0.387 | -1.46 | > 20.6 µM
22 | CN1CCN(Cc2c(O)c(Cl)cc3c(-c4ccccc4)cc(=O)oc23)CC1 | -17.1 | -1.47 | -7.42 | > 20.6 µM
23 | C[N+](C)(C)CCOP(=O)([O-])OC[C@H](O)CO | 9.55 | 0.0397 | -1.98 | > 20.6 µM
24 | Cc1nn(CC(N)=O)c(=O)c2ccccc12 | 11.8 | 0.254 | 9.04 | > 20.6 µM
25 | COc1cc(C2C(C(=O)c3ccc(C)o3)=C(O)C(=O)N2c2cc(C)on2)cc(OC)c1OC (stereo not given) | 5.13 | -1.16 | 2.07 | > 20.6 µM
